# Measurements: article PMC11062922 (Nature Chemical Biology, 2023)
# Where two headings read alike, the source gives them in different places.
# Key:
# Parameters in all cases: species or system human, MV4-11 + K-562 + COLO205 + SK-N-BE2 + OVCAR-8
# PDGFRB = conditions: read-out: apparent Kd, n = 1
# PIK3CD = conditions: read-out: apparent Kd, compound concentrations: 100 nM and 1000 nM (sheet 'Samples'), n = 1
# AKT1 = conditions: read-out: apparent Kd, compound concentrations: 100 nM and 1000 nM (sheet 'Samples'), n = 1
# BMPR1B = conditions: read-out: apparent Kd, n = 1
# MAP2K1 = conditions: read-out: apparent Kd; compound concentrations: 100 nM and 1000 nM (sheet 'Samples'), CATDS: 3.9281553351087697E-2; n = 1
# NQO1 = conditions: read-out: apparent Kd; compound concentrations: 100 nM and 1000 nM (sheet 'Samples'), CATDS: 4.3711719751433897E-2; n = 1
# DDR2 = conditions: read-out: apparent Kd, n = 1
# TGFBR1 = conditions: read-out: apparent Kd, n = 1
# EPHB1 = conditions: read-out: apparent Kd, n = 1
# EPHB6 = conditions: read-out: apparent Kd, n = 1
# MAPKAPK2 = conditions: read-out: apparent Kd, n = 1
# JAK2 = conditions: read-out: apparent Kd, compound concentrations: 100 nM and 1000 nM (sheet 'Samples'), n = 1
# FLT4 = conditions: read-out: apparent Kd, compound concentrations: 100 nM and 1000 nM (sheet 'Samples'), n = 1
# PRKD2 = conditions: read-out: apparent Kd, compound concentrations: 100 nM and 1000 nM (sheet 'Samples'), n = 1
# PRKD3 = conditions: read-out: apparent Kd, compound concentrations: 100 nM and 1000 nM (sheet 'Samples'), n = 1
# GSK3A = conditions: read-out: apparent Kd, compound concentrations: 100 nM and 1000 nM (sheet 'Samples'), n = 1
# CDK17 = conditions: read-out: apparent Kd; compound concentrations: 100 nM and 1000 nM (sheet 'Samples'), CATDS: 3.3819881865538602E-2; n = 1
# [1] = compound concentrations:100 nM and 1000 nM (sheet 'Samples')
smiles,measurement,setting,value
COc1ccc(-n2cnc3c(N)ncnc32)cc1 [SKF-97236],potency estimated from few doses,"PDGFRB; compound concentrations: 100 nM and 1000 nM (sheet 'Samples'), CATDS: 0.12494680251160301",1970 nM
same,potency estimated from few doses,PIK3CD; CATDS: 0.374681686981787,222 nM
COc1ccc(Nc2nccc(N3CCC(NC(=O)Nc4ccc5c(c4)OCO5)C3)n2)cc1 (stereo not drawn) [GSK1379745A],potency estimated from few doses,AKT1; CATDS: 3.7255828319427503E-2,1760 nM
same,potency estimated from few doses,"BMPR1B; compound concentrations: 100 nM and 1000 nM (sheet 'Samples'), CATDS: 0.106136196425884",316 nM
same,potency estimated from few doses,MAP2K1,1560 nM
same,potency estimated from few doses,NQO1,1250 nM
NC(=O)c1cccc(Nc2nccc(Nc3cccc4[nH]ncc34)n2)c1 [GW782612X],potency estimated from few doses,"DDR2; compound concentrations: 100 nM and 1000 nM (sheet 'Samples'), CATDS: 3.15347900030735E-2",2580 nM
same,potency estimated from few doses,"TGFBR1; compound concentrations: 100 nM and 1000 nM (sheet 'Samples'), CATDS: 5.60805138513292E-2",406 nM
COc1cc(Nc2ccnc3cc(-c4ccncc4)ccc23)cc(OC)c1OC.Cl [GW494610A],potency estimated from few doses,"BMPR1B; compound concentrations: 100 nM and 1000 nM (sheet 'Samples'), CATDS: 3.91672481095015E-2",233 nM
same,potency estimated from few doses,"EPHB1; compound concentrations: 100 nM and 1000 nM (sheet 'Samples'), CATDS: 2.3499572328162702E-2",1250 nM
same,potency estimated from few doses,"EPHB6; compound concentrations: 100 nM and 1000 nM (sheet 'Samples'), CATDS: 2.9510558776715799E-2",536 nM
same,potency estimated from few doses,"MAPKAPK2; compound concentrations: 100 nM and 1000 nM (sheet 'Samples'), CATDS: 2.2209833673663099E-2",1620 nM
same,potency estimated from few doses,"PDGFRB; compound concentrations: 100 nM and 1000 nM (sheet 'Samples'), CATDS: 4.8396986719482699E-2",136 nM
same,potency estimated from few doses,"TGFBR1; compound concentrations: 100 nM and 1000 nM (sheet 'Samples'), CATDS: 2.6595956704932502E-2",765 nM
O=C1N=C(NCCc2cccc(Cl)c2)S/C1=C\c1ccc2ncccc2c1 [RO4509201-000],potency estimated from few doses,JAK2; CATDS: 7.2632093710390006E-2,736 nM
CS(=O)(=O)CCNCc1ccc(-c2ccc3ncnc(Nc4ccc(OCc5cccc(F)c5)c(C(F)(F)F)c4)c3c2)o1 [GW576484X],potency estimated from few doses,AKT1; CATDS: 4.8644382119909499E-2,2100 nM
same,potency estimated from few doses,"MAPKAPK2; compound concentrations: 100 nM and 1000 nM (sheet 'Samples'), CATDS: 5.1625153721040297E-2",1830 nM
Cl.Oc1cccc(Nc2ccnc3cc(-c4ccncc4)ccc23)c1 [GW494601A],potency estimated from few doses,"BMPR1B; compound concentrations: 100 nM and 1000 nM (sheet 'Samples'), CATDS: 3.10657492682959E-2",211 nM
same,potency estimated from few doses,"EPHB1; compound concentrations: 100 nM and 1000 nM (sheet 'Samples'), CATDS: 2.51104508673669E-2",479 nM
same,potency estimated from few doses,FLT4; CATDS: 2.2541605457452998E-2,773 nM
same,potency estimated from few doses,"PDGFRB; compound concentrations: 100 nM and 1000 nM (sheet 'Samples'), CATDS: 1.9069305404636899E-2",1970 nM
same,potency estimated from few doses,"TGFBR1; compound concentrations: 100 nM and 1000 nM (sheet 'Samples'), CATDS: 2.26052406331183E-2",762 nM
Cc1cccc(Nc2nc(NCCN)ncc2C(N)=O)c1 [GSK1292139B],potency estimated from few doses,PRKD2; CATDS: 7.4938194739321201E-2,1250 nM
same,potency estimated from few doses,PRKD3; CATDS: 6.9928558616796505E-2,1540 nM
CCN(CC)CCOc1ccc(Nc2ncc3cc(-c4c(Cl)cccc4Cl)c(=O)n(C)c3n2)cc1 [SB-601273],potency estimated from few doses,BMPR1B; [1],239 nM
same,potency estimated from few doses,DDR2; [1],319 nM
same,potency estimated from few doses,EPHB1; [1],10.6 nM
same,potency estimated from few doses,EPHB6; [1],175 nM
same,potency estimated from few doses,MAPKAPK2; [1],320 nM
same,potency estimated from few doses,PDGFRB; [1],576 nM
same,potency estimated from few doses,TGFBR1; [1],270 nM
O=C1N=C(NCc2cccs2)SC1Cc1ccc2ncccc2c1 (stereo not drawn) [RO4629078-000],potency estimated from few doses,"EPHB1; compound concentrations: 100 nM and 1000 nM (sheet 'Samples'), CATDS: 1.5393002457868701E-2",272 nM
same,potency estimated from few doses,FLT4; CATDS: 1.2746443799933199E-2,389 nM
same,potency estimated from few doses,GSK3A; CATDS: 2.0180819092640301E-2,174 nM
same,potency estimated from few doses,PRKD2; CATDS: 7.0804860166384202E-3,2110 nM
same,potency estimated from few doses,PRKD3; CATDS: 7.3913708056946199E-3,1750 nM
Cl.O=C1N=C(NCc2ccccn2)S/C1=C\c1ccc2ncccc2c1 [RO4874953-001],potency estimated from few doses,GSK3A; CATDS: 8.1690756727002906E-2,1370 nM
CCn1cc(-c2ccnc3[nH]c(-c4cccc(CN(C)C)c4)cc23)c(-c2ccc(NC(=O)N(C)C)cc2)n1 [GSK1070916],potency estimated from few doses,DDR2; [1],1830 nM
CNC1=NC(=O)/C(=C/c2ccc3ncccc3c2)S1 [RO4595949-000],potency estimated from few doses,JAK2; CATDS: 6.3201453255696996E-2,790 nM
same,potency estimated from few doses,PRKD2; CATDS: 5.1323444817528999E-2,1770 nM
Cc1ccc(O)cc1Nc1ccnc2cc(-c3ccccn3)ccc12.Cl [GW440139A],potency estimated from few doses,"BMPR1B; compound concentrations: 100 nM and 1000 nM (sheet 'Samples'), CATDS: 2.7107507605443299E-2",941 nM
same,potency estimated from few doses,"EPHB1; compound concentrations: 100 nM and 1000 nM (sheet 'Samples'), CATDS: 5.4162955802276501E-2",67.7 nM
same,potency estimated from few doses,"MAPKAPK2; compound concentrations: 100 nM and 1000 nM (sheet 'Samples'), CATDS: 2.53755109568197E-2",1570 nM
same,potency estimated from few doses,"TGFBR1; compound concentrations: 100 nM and 1000 nM (sheet 'Samples'), CATDS: 4.4422303259643102E-2",115 nM
NC1=NC(=O)/C(=C/c2ccc3ncccc3c2)S1 [RO4569139-000],potency estimated from few doses,JAK2; CATDS: 8.9240627559774202E-2,708 nM
same,potency estimated from few doses,PRKD3; CATDS: 6.7072777002688294E-2,1930 nM
CC(C)c1nc(-c2cccc(NS(=O)(=O)c3ccccc3)c2)c(-c2ccnc(Nc3ccc4c(c3)CN(C)CC4)n2)s1 [GSK1649598A],potency estimated from few doses,CDK17,124 nM
same,potency estimated from few doses,"EPHB6; compound concentrations: 100 nM and 1000 nM (sheet 'Samples'), CATDS: 1.8057075383437201E-2",489 nM
same,potency estimated from few doses,FLT4; CATDS: 1.55100813228086E-2,772 nM
same,potency estimated from few doses,PRKD2; CATDS: 5.2743679485786801E-2,59.3 nM
same,potency estimated from few doses,PRKD3; CATDS: 3.0357950556932599E-2,152 nM
Cc1ccc(O)cc1Nc1ccnc2cc(-c3ccc(CN4CCCCC4)o3)ccc12 [GW557777X],potency estimated from few doses,"BMPR1B; compound concentrations: 100 nM and 1000 nM (sheet 'Samples'), CATDS: 2.1920480328631101E-2",73.2 nM
same,potency estimated from few doses,"DDR2; compound concentrations: 100 nM and 1000 nM (sheet 'Samples'), CATDS: 1.39203861332134E-2",800 nM
same,potency estimated from few doses,"EPHB1; compound concentrations: 100 nM and 1000 nM (sheet 'Samples'), CATDS: 9.2243435191231293E-2",1.47 nM
same,potency estimated from few doses,FLT4; CATDS: 1.3507307153085599E-2,1020 nM
same,potency estimated from few doses,"PDGFRB; compound concentrations: 100 nM and 1000 nM (sheet 'Samples'), CATDS: 1.4075910538655201E-2",735 nM
same,potency estimated from few doses,PIK3CD; CATDS: 1.8513434924081099E-2,151 nM
same,potency estimated from few doses,PRKD2; CATDS: 2.1213632342937001E-2,83.5 nM
same,potency estimated from few doses,PRKD3; CATDS: 1.7058744664209799E-2,226 nM
same,potency estimated from few doses,"TGFBR1; compound concentrations: 100 nM and 1000 nM (sheet 'Samples'), CATDS: 1.55635860325104E-2",377 nM
